This is a sample that favours compounds with a hit; in the whole collection about 27% have one here.
CYP2C19 act = increases human CYP2C19 enzyme activity; recombinant CYP2C19, luciferin-H EGE luminescence; stronger effect = higher value; 0 = fully inhibited enzyme, 1 = untreated enzyme; activation factor at 5 µM; 96,000 tested, under 10 active;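 active = activation factor of at least 2 at 5 µM in the primary screen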;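 note: 0 = wells with 2.5 mM tranylcypromine and 1 = vehicle-only wells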
CYP2C19 inhib = human CYP2C19 inhibition. CYP2C19 Supersomes, luciferin-H EGE luminescence, 30 min. inhibition, % at 5 µM. 21% of 96,000 active;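 active = CYP2C19 inhibition above a set limit at 5 µM in the primary screen, cut at about 50% in these data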;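 note: plate controls were negative control wells for no effect and 2.5 mM tranylcypromine positive control for full effect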
Cav32 inh = blocks human Cav3.2 T-type calcium channel. B-score at 10 µM. Cav3.2-expressing cells, Fluo-4 calcium fluorescence FDSS; stronger effect = lower value. O95180. 4% of 100,000 active;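 active = single-dose well whose peak fluorescence ratio is a statistical outlier from its plate by either plate-standardised score or position-corrected B-score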
CYP2C9 inhib = human CYP2C9 inhibition; CYP2C9 Supersomes, luciferin-H conversion, luminescence; inhibition, % at 5 µM; 20% of 96,000 active; AID 777;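 active = blocking of liver enzyme CYP2C9 beyond about 50% at 5 µM, limit read from the data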
Target sequence (P11712 whole entry, looked up): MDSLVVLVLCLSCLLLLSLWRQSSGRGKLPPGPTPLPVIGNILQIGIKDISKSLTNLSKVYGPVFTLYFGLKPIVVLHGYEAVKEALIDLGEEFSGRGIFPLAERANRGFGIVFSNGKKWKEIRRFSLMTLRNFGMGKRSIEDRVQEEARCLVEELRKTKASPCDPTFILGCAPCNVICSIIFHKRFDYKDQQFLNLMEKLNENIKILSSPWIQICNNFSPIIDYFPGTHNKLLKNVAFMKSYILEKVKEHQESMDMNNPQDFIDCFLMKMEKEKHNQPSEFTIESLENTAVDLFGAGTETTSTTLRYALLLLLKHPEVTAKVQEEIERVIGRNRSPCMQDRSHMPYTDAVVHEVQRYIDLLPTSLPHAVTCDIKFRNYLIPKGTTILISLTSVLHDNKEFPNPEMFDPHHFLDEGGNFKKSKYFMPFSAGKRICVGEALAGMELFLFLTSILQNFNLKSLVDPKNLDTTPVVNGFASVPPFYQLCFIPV
CYP2C9 activ = activators of human CYP2C9; recombinant CYP2C9, luciferin-H conversion, luminescence; stronger effect = higher value; factor 1 = untreated enzyme, 0 = blocked; AID 1024; activation factor at 5 µM; P11712; 1.4% of 96,000 active;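 active = activation factor of 2 or more for CYP2C9 at a 5 µM dose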;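 note: 0 = sulfaphenazole-blocked wells and 1 = vehicle-only wells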
Numbers without * were called inactive; . = no result given.

SMILES | CYP2C19 act | CYP2C19 inhib | Cav32 inh | CYP2C9 inhib | CYP2C9 activ
COC(=O)C(NC(=O)COc1ccccc1)(Nc1nc2c(s1)CCCC2)C(F)(F)F (centres undefined) | . | . | -6.3* | . | .
Cc1cccc(-n2c(C)nc3c(cnn3-c3ccc(F)cc3)c2=O)c1 | 1 | 4 | -0.21 | 14 | 0.9
CCc1ccc(-c2nc(CSCC(=O)N3CCN(c4ncccn4)CC3)c(C)o2)cc1 | 0.7 | 29 | . | 75* | 0.3
CCOCCc1nnc(NC(=O)C(CC)c2ccccc2)s1 (centres undefined) | 0.4 | 56* | -0.96 | 87* | 0.1
COC(=O)CSc1ccc2c(N)c(C(=O)OC)sc2c1 | 0.6 | 39 | 0.025 | 33 | 0.7
CC1(c2nnc(-c3cccc(Cl)c3)o2)CC(c2ccc(F)cc2)=NO1 (centres undefined) | . | . | -0.47 | . | .
Nc1ncnc2c1nc(Br)n2[C@@H]1O[C@@H]2COP(=O)(O)O[C@H]2[C@H]1O | . | . | 0.19 | . | .
O=C(Nc1ccccc1C(=O)N1CCOCC1)C1COc2ccccc2O1 (centres undefined) | 0.8 | 15 | -0.026 | -3 | 1
CCOC(=O)c1ccc2[nH]c3c(c2c1)CCCC3C(=O)OCC (centres undefined) | 0.1 | 89* | -1.7 | 82* | 0.2
COC(=O)C1=C2c3[nH]c4ccccc4c3CCN2C(=O)CC1 | . | . | -2 | . | .
O=C(Cc1ncc(C(F)(F)F)cc1Cl)N1CCN(c2ccccn2)CC1 | 0.8 | 18 | 0.92 | -18 | 1.2
CCn1c(SCc2nc3cc(OC)c(OC)cc3c(=O)[nH]2)nnc1-c1ccncc1 | 0.9 | 6 | 0.47 | 0 | 1
O=C(CN(Cc1cccs1)C(=O)CNS(=O)(=O)c1ccc(F)cc1)NCc1ccco1 | 0.4 | 58* | -0.92 | 22 | 0.8
Cc1nc(/N=C\N(C)C)sc1C(=O)Nc1ccccc1 | 0.9 | 14 | 0.05 | 10 | 0.9
CS(=O)(=O)N(CC(O)Cn1c2ccccc2c2ccccc21)c1ccccc1 (centres undefined) | 0 | 96* | -1.5 | 97* | 0
O=C(Nc1ccccc1)c1cccc(S(=O)(=O)N2CCCCC2)c1 | 0.4 | 58* | -1.7 | 48 | 0.5
CCOc1ccccc1Nc1nc(-c2sc(NC(=O)c3ccco3)nc2C)cs1 | 1 | 4 | -0.015 | 59* | 0.4
CC(C)CCSc1nc2c(c(=O)[nH]c(=O)n2C)n1CCCc1ccccc1 | 1.1 | -7 | -1.9 | 6 | 0.9
O=C(c1ccccc1)N(c1ccccc1)C1C=CS(=O)(=O)C1 (centres undefined) | 0.7 | 25 | -0.35 | 17 | 0.8
CCC(C)NC(=O)CCNS(=O)(=O)c1ccc(Br)cc1 (centres undefined) | 0.5 | 49 | 0.7 | -116 | 2.2*
O=C(CCCn1c(=O)[nH]c2cc(Cl)ccc2c1=O)NCCCN1CCCC1 | 0.9 | 8 | . | 69* | 0.3
O=[N+]([O-])c1ccc2c(c1)C(N1CCOCC1)/C(=C/COc1ccc(Cl)cc1Cl)O2 (centres undefined) | 0.6 | 45 | -3.6* | 77* | 0.2
CC(=O)N1CCN(Cc2nc3cc(NC(=O)c4ccccc4C)ccc3n2C)CC1 | 0.9 | 7 | 0.78 | 3 | 1
COC(=O)CN(c1cc(C(F)(F)F)ccc1Cl)S(C)(=O)=O | 0.4 | 56* | -0.057 | 2 | 1
CC1(c2ccccc2)NC(=O)N(CCN2C(=O)c3ccccc3C2=O)C1=O (centres undefined) | 0 | 96* | 0.24 | 67* | 0.3
SMILES | CYP2C19 act | CYP2C19 inhib | Cav32 inh | CYP2C9 inhib | CYP2C9 activ
COC(=O)c1cc(OC)c(OC)cc1NC(=O)c1ccc(C)cc1 | 0.6 | 42 | -1.7 | 51* | 0.5
CCCOC(=O)NC(CC)COC(=O)Nc1cc(C)ccc1C (centres undefined) | 0.3 | 70* | -0.86 | 25 | 0.8
CC/C(=N\OC(=O)c1ccc(OC(C)C)cc1)c1ccc(C)cc1 | 0.3 | 73* | . | 62* | 0.4
COC(=O)c1cc2ccsc2n1CC(=O)N(C)c1ccccc1 | 0.4 | 56* | -0.013 | 23 | 0.8
CCOCCOC(=O)C1=C(C)Nc2ccc(C)cc2S1 | 0.1 | 91* | -0.068 | 71* | 0.3
Cc1nn(C)c(C)c1S(=O)(=O)N1CCCC(C(=O)N2CCN(c3ccc(Cl)cc3)CC2)C1 (centres undefined) | 0.2 | 84* | -1.7 | 91* | 0.1
